Source: PubChem (National Center for Advancing Translational Sciences (NCATS))
KDM5B inh = Primary screen for KDM5B Histone Demethylases FDH-coupled qHTS. 220,000 compounds, 2.6% hits. AID 1347165, 2019. KDM5B demethylase, FDH-coupled NADH fluorescence (FDH is formaldehyde dehydrogenase). Lysine-specific demethylase 5B (Homo sapiens), Q9UGL1. Potency, µM (highest dose often 57.7 µM), most hits filed as inhibitors; active = well fitted inhibition curve with a large enough effect; note: nearly all actives have a fitted effect of over 70% in size
Target sequence (Q9UGL1 whole entry, looked up): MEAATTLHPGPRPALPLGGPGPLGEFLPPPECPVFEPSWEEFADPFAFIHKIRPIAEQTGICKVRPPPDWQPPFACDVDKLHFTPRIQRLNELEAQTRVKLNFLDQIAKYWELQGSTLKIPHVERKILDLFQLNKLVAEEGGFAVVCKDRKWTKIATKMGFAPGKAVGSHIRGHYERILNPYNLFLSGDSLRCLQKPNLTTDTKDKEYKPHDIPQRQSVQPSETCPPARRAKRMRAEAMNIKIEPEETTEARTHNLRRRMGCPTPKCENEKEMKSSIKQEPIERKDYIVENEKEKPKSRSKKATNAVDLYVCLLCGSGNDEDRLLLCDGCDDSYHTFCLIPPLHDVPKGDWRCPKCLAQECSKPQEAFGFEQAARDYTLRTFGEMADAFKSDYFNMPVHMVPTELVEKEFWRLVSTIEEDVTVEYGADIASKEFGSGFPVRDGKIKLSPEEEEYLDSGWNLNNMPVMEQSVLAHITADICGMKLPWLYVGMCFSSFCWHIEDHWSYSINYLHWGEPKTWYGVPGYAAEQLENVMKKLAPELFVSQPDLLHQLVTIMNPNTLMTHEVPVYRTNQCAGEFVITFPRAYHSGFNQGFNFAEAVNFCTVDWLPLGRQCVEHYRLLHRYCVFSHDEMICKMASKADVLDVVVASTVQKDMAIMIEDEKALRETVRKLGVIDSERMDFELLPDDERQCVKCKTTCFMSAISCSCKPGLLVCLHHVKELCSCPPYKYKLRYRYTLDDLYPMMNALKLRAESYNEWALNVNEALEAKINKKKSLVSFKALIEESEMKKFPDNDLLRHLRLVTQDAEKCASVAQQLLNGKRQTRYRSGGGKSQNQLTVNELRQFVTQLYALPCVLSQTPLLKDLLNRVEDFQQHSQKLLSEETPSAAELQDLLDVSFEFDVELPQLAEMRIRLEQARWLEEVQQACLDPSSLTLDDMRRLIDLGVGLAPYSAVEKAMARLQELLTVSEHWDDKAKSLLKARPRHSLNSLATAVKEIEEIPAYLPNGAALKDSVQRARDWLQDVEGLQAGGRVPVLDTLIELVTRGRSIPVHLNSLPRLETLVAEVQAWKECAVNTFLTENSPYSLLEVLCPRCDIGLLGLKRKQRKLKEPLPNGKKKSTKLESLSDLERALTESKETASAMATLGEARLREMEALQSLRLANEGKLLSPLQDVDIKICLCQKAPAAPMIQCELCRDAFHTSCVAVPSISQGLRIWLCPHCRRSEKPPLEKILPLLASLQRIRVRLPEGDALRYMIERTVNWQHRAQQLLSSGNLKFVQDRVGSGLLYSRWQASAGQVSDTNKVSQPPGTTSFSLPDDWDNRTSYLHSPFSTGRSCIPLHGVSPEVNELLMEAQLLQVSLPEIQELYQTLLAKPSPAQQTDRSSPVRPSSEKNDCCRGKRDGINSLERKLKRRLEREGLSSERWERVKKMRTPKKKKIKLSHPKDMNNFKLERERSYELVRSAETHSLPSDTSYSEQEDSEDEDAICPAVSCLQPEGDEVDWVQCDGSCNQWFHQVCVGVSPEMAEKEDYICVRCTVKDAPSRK
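Coupled FDH/NAD⁺ fluorescence readout. KDM5BΔAP 200 nM final; compound titration, 10 min RT preincubation; substrate mix 12.5 µM H3K4me3, 25 µM 2-OG, 50 µM Fe(II), 100 µM ascorbate, 0.25 mM NAD⁺, 0.25 U/mL FDH; ΔRFU over 30 min.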
Hits are given with their value; . = inactive. The full list was thinned out, with hits kept by preference.

SMILES	KDM5B inh
COCc1ccc2c(c1)c(OC(C)(C)C(N)=O)nn2CCC(C)C	32µM
CCN(CC(=O)Nc1c(F)cccc1F)C(=O)CNC(=O)c1sc2ccccc2c1Cl	.
COc1ccc(CCNc2nc3ccc(Cl)cc3n3cnnc23)cc1OC	.
C/C(=N\O)c1c(O)cc(-c2ccccc2)n(-c2ccccc2)c1=O	.
O=C(c1cccs1)N1CCCn2cc(-c3ccccc3F)nc21	.
CC1(CCCCc2ccccc2)COc2ccc(C(=O)NCc3cnccn3)cc2N1 (stereo not given)	.
CN(C(=O)[C@@H]1C[C@H](c2ccc(F)cc2)N([S+](=O)([O-])C2CC2)C1)c1cccnc1	.
COc1ccccc1-c1nc2nccc(-c3ccc4c(c3)OCCCO4)n2n1	14µM
COCc1ccc2c(c1)c(OC(C)(C)C(=O)Nc1ccccn1)nn2Cc1cccc(OC)c1	.
CC(C)CCC(=O)Nc1ccc(Cl)c(C(N)=O)c1	.
O=C(NC1C2CC3CC(C2)CC1C3)c1ccc(Cl)s1 (stereo not given)	.
COc1ccc(N2CCN(C(=O)c3cc(=O)c4cc(Cl)ccc4o3)CC2)cc1	.
Cc1ccc(C)c(-n2nc(-c3c(C)nc4scc(CC(=O)NCc5ccco5)n4c3=O)cc2C)c1	20µM
O=C(O)c1ccc(CN2Cc3[nH]cnc3C[C@H]2c2nc(-c3ccc(F)c(Cl)c3)no2)cc1	25µM
O=C(NCC(c1ccccc1)N1CCCCC1)c1cc2ccccc2oc1=O (stereo not given)	.
O=C(Nc1ccc2oc(=O)ccc2c1)c1ccccc1Cl	.
O=C(CN1C(=O)C(=O)N(C2CCCC2)C1=O)NCCc1ccc(Cl)cc1Cl	.
CN(Cc1ccc(-c2ccccc2)cc1)C(=O)c1ccc(Cl)nc1	.
COc1ccc(-c2cc3c(nc2-c2ccccc2)nc(C(=O)NCCN(C)C)n3C)cn1	.
CCOC(=O)c1ccc(NC(=O)Nc2ccc3snnc3c2)cc1	.
Cc1noc(C)c1COc1ccc(C(=O)Nc2ccccc2)cc1	.
COCCN(CC1CCN(Cc2ccccc2OC)CC1)C(=O)c1n[nH]c2c1CCC2	.
O=C(Cc1c[nH]c2ncc(-c3ccc(F)cc3)cc12)NCc1cccnc1	28µM
COc1ccc(-c2ccnc3nc(Cc4ccc(F)cc4)nn23)cc1	.
O=C(NC1COC1)c1ccc2c(c1)C1(CCN(CC3CC3)C1)CN2Cc1ccccc1 (stereo not given)	35µM
SMILES	KDM5B inh
CN1CCN(C)c2cc(-c3ccc(N4CCOCC4)cc3)ncc2C1	40µM
Cn1ccnc1C(NC(=O)c1n[nH]c(=O)c2ccccc12)c1ccccc1 (stereo not given)	.
CCOC(=O)N1CCC(Nc2ncncn2)CC1	.
CN(C)S(=O)(=O)c1cc(NC(=O)c2ccc(-n3ccnc3)c([N+](=O)[O-])c2)ccc1Cl	.
CN(C)C[C@@H]1CN(Cc2ccccc2)C[C@H]1NC(=O)c1c(F)cccc1F	.
COc1ccc(/C=C\c2onc(C)c2S(=O)(=O)N2CCC(C(=O)Nc3cccc(Cl)c3)CC2)cc1	.
CCCN1C(=O)c2[nH]nc(-c3ccc(F)cc3)c2C1c1ccccn1 (stereo not given)	.
CCC1CN(C(=O)c2ccc3nc(-c4ccccc4)cn3c2)CCN1C(C)C (stereo not given)	28µM
COc1ccc(C(=O)N/N=C(\C)CC(=O)Nc2ccc3c(c2)OCCO3)c(OC)c1	.
COC(=O)c1ccccc1NC(=O)N1CCC[C@@H](O)[C@H](NC(=O)c2ccc(OCc3ccccc3)cc2)C1	25µM
CCn1ccc(C(=O)N2c3ccccc3CC2c2nc(C(C)C)no2)n1 (stereo not given)	25µM
N#C/C(=C\c1cn(CC(=O)NCc2ccco2)c2ccccc12)C(=O)NC1CCCCC1	.
COc1ccc(N2CC(c3noc(-c4ccc(OC)cc4OC)n3)CC2=O)cc1 (stereo not given)	.
O=C1NC(=NC2CCCCC2)C2(CCN(Cc3ccc(F)cc3)C2)N1c1cc(F)cc(F)c1 (stereo not given)	.
CCn1nc(C(=O)NCc2cccc(OC)c2)c2ccccc2c1=O	.
CCOc1ccc(Nc2nc3ccccc3nc2NS(=O)(=O)c2ccc(Cl)s2)cc1	.
Cc1cc(Sc2nnc(-c3ccc(F)cc3)n2C)nc2c(C)cccc12	.
CC(OC(=O)c1cc(C2CC2)nn1-c1ccccc1)C(=O)Nc1ccc(C#N)cc1 (stereo not given)	.
COc1ccccc1CNC(=O)CN1C(=O)CCc2cc(S(=O)(=O)N3CCCCC3)ccc21	.
Cc1ncoc1C(=O)NC1CCc2nnc(C3CC3)n2CC1 (stereo not given)	.
CN1CCCC2(C1)CN(C)c1ccc(C(=O)NCCOc3ccccc3)cc12 (stereo not given)	40µM
COCCN(C)C(=O)c1ccc2c(c1)NC(C)(COc1cccnc1)CO2 (stereo not given)	.
COc1ccc(NC(=O)CCc2cc3ccccc3[nH]c2=O)cc1OC	.
Cc1cccc(-n2c(SCC(=O)N3CCCCC3)nc3ccccc3c2=O)n1	.
C=CCNC(=O)N1CCOC(CN(CC(C)C)C(=O)c2cccc(OC)c2)C1 (stereo not given)	.
SMILES	KDM5B inh
Cc1csc2nc(NC(=O)c3ccccc3)sc(=O)c12	.
COc1ccccc1C(=O)NCc1nnc2ccc(-c3ccc(C)cc3)nn12	13µM
CCNC(=O)N[C@@H]1C=C[C@@H](c2c(C)nn(-c3ccc(C(C)(C)C)cc3)c2C)C1	.
O=C(NC[C@H]1Cn2c(-c3ccc4c(c3)OCO4)cnc2CO1)Nc1ccc(F)cc1	28µM
O=C(COc1ccccc1Cl)Nc1ccccc1OCc1cc(=O)n2ccccc2n1	.
Cn1c(=O)c2nc(Br)n(CCCC#N)c2n(C)c1=O	.
Cc1nn2c(c1-c1ccccc1Oc1ccccc1)N(Cc1cccc(C#N)c1)CCC2	25µM
O=C(CSc1nc2c(c(=O)[nH]1)CCC2)Nc1cc(C(F)(F)F)ccc1Cl	.
O=C(NC(NC(=O)c1ccccc1)c1cccc(F)c1)c1ccccc1	.
Cc1noc2c(-c3cn[nH]c3)cc(-c3ccc(F)cc3)nc12	.
O=C(Nc1ccc(Cl)cn1)c1cccc(OCc2ccccc2)c1	.
N#Cc1ccc2nc(CO[C@H]3CN(Cc4ccccc4F)C[C@H]3F)[nH]c2c1	.
CC1CCc2c(sc(NC(=O)CC(C)(C)C)c2C#N)C1 (stereo not given)	.
COCCNC(=O)c1nc2nc(-c3ccccc3)c(Cl)cc2n1C	40µM
O=C(CC1CCCC1)N1CC2CC(C1)[C@H]1CCCC(=O)N1C2 (stereo not given in full)	.
COC(=O)c1cc2c(N)c(C(=O)c3ccccc3)sc2nc1C(OC)OC	.
COc1cccc(-c2nc(N3CCOCC3)cc3c2CN(C)C3=O)c1OC	40µM
CCc1[nH]c2c(CNC(=O)C3(C)CCCCO3)cc(F)cc2c1C (stereo not given)	20µM
COCCn1c(-n2nc(C)cc2C)nc2c1c(=O)n(Cc1ccc(Cl)cc1)c(=O)n2C	.
COc1ccc(CC(=O)N2CC[C@@H](CC(=O)O)[C@@H](CCN3CCC[C@H]3C(N)=O)C2)cc1	.
CN(C)c1cccc(N(C)C)c1CNC(=O)C(C)(C)C	.
CC1CC(O)C(C)(C)N(C)C1 (stereo not given)	.
O=C(NCCN1CCOCC1)c1nn(Cc2ccccc2)c(=O)c2ccccc12	.
COc1ccc(CN2CCC3(CC(=O)Nc4ccccc4N3)C2)cc1 (stereo not given)	.
Cc1c(C(=O)OCC(=O)N(C)Cc2ccccc2)oc2ccccc12	.
CNC(=O)N1C[C@@H](CN(C)C)[C@H](NC(=O)c2cccn2C)C1	.
CCCCC(O)(CCCC)C(=O)N/N=C(\C)c1ccc(Cl)cc1	.
COC(=O)[C@@H]1Cc2nc[nH]c2CN1Cc1ccc(C(=O)O)cc1	40µM
